The text below walks through data of PubChem BioAssay (NCI).

The panel holds about 83,000 compounds, 20% with a hit somewhere; the sample as a whole holds those more often.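 48-hour exposure, single concentration, 96-well plates; percent growth endpoint where 0 means no net growth. Active: below 10.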 Values without a mark were called inactive. The source made the active and inactive calls.

The first experiment has as its system 786-0 renal. Briefly: NCI-60 one-dose screen, 48 h (100 = growth as untreated, 0 = no growth, -100 = all killed). The following applies: 10 µM unless noted.
For `COc1ccc(-c2ccc(-c3ccc(C(=N)N)o3)o2)cc1`, the growth is 21.9%.

Take `CC(C)c1nc(N(C)S(C)(=O)=O)nc(-c2ccc(F)cc2)c1/C=C/C(=O)C[C@@H](O)CC(=O)O`: the growth was 106%.

Turning to `CCOc1cc(\C=N/N=C(N)/C(N)=N\N=C/c2ccc(O)c(OCC)c2)ccc1O`, the growth is 110%.

Another experiment has as its system COLO 205 colon. The experiment is described as above. The following applies: 10 µM unless noted.
Consider `C=C1C(=O)O[C@H]2[C@H]1CC/C(COC(=O)NCc1ccc(Cn3c(=O)sn(CCCC)c3=O)cc1)=C\CC[C@@]1(C)O[C@@H]21`, for which the growth was -25% (active).

For the compound `O=C(Nc1ncc(Cc2ccccc2)s1)c1cc(-c2ccccc2)nc2ccccc12`, the growth was 100%.

With `CC(=O)Oc1ccccc1C(=O)N(Cc1ccc2c(Cl)cc(Cl)c(O)c2n1)c1ccccc1`, the growth was 93.7%.

On to `O=C(Nc1ccccc1)Nc1ccccc1CNc1nc(Nc2ccc(OCCN3CCCC3)cc2)ncc1Cl`, for which the growth was 33%.

For the compound `C#Cc1ccc(NC(=O)Cc2ccc(/C=C/C(=O)c3nccn3C)cc2)cc1`, the growth was 66%.

As to `O=C(O)c1nn(-c2ccc(Cl)cc2)nc1N1CCCC1`, the growth was 111%.

`CCc1ccc(Cc2cnc(NC(=O)c3cc(C)oc3C)s2)cc1`: the growth was 48.6%.

`O=C(NCCN1CCOCC1)c1cncnc1Nc1ccc2c(ccn2Cc2ccccn2)c1`: the growth was 95.6%.

Take `CC/C(=C(/c1ccc(Cl)cc1)c1ccc(OCCN2CCCCCC2)cc1)c1ccccc1`: the growth is 37%.

As for `CC(=O)OCC(=O)O[C@@H]1C[C@]2(C(C)C)O[C@@]1(C)[C@@H]1CC[C@@H](C)[C@H]1[C@@H]2OC(=O)/C=C/c1ccccc1`, the growth was 97.5%.

With `COc1ccc(C(=O)/C=C/c2ccc(C)cc2)cc1S(N)(=O)=O`, the growth was 95.8%.

With `Cc1ccc(Nc2oc(-c3ccccc3)nc2[P+](c2ccccc2)(c2ccccc2)c2ccccc2)cc1`, the growth was -34.7% (active).

Consider `COc1ccc(N/N=C/c2ccc3c(c2)Sc2ccccc2N3C)cc1`, for which the growth was 102%.

As to `COc1ccc(N2C(=O)/C(=C/C(Cl)=C/c3ccc([N+](=O)[O-])cc3)SC2=S)cc1`, the growth is -36% (active).

Turning to `COc1ccc(C2=C/C(=C\c3ccccc3O)C(=O)N2Cc2ccccc2)cc1`, the growth was 102%.

As to `COC(=O)[C@H]1Cc2c([nH]c3ccccc23)[C@H](c2ccc3c(c2)OCO3)N1`, the growth was 118%.

For `O=C(Nc1ncc(Cc2ccccc2)s1)c1ccc2c(c1)OCCO2`, the growth is -13.3% (active).

In the case of `CC(=O)CC(=O)c1ccccc1.[Cu+2]`, the growth is 116%.

Turning to `COC1CC(O)C2=C(CC3C(/C(C)=C\CC=C(C)C)CCC3(C)O2)C1=O` (stereo not drawn), the growth is 119%.

For the compound `Nc1c(C(=O)c2ccc(Cl)cc2)sc(Nc2ccccc2)c1-c1nc2ccccc2s1`, the growth is 51.4%.

In the case of `C=CC(=O)Nc1ccc2ncnc(Nc3cccc(NS(=O)(=O)CCC)c3Cl)c2c1`, the growth was 12%.

`CCN1C(=O)N(CC)C2C1NC(=S)N2/N=C/C=C/c1ccccc1` (stereo not drawn): the growth was -30.4% (active).

`Oc1cccc2c1NCCC2`: the growth is 38.6%.

On to `CCOC(=O)c1cnc2sc(-c3ccc(OC)cc3)nc2c1Cl`, for which the growth is 123%.

`Cc1ccc2nc(/C=C/c3ccc(N(C)C)cc3)cc(C)c2c1`: the growth was 23.5%.

For `C=CCOC(=O)C1=C(C)N(CC)C(=O)N(CC)C1c1c(Cl)n(C)c2ccccc12` (stereo not drawn), the growth was 96.9%.

Turning to `C=C(C)[C@@H]1CC[C@]2(COC(=O)c3cccnc3)CC[C@]3(C)[C@H](CC[C@@H]4[C@@]5(C)CCCN(C(=O)c6cccnc6)C(C)(C)[C@@H]5CC[C@]43C)[C@@H]12`, the growth is 27.9%.

Take `COc1ccc(C2=NN3C(C2)c2cc(Br)ccc2OC3c2ccncc2)cc1` (stereo not drawn): the growth was 110%.

In the case of `C=CC(=O)NCc1cccc(Nc2ncc(Br)c(NCCCNC(=O)C3CCC3)n2)c1`, the growth was -25.7% (active).

As for `O=C(O)/C=C/c1cn(-c2ccccc2)nc1-c1ccc(F)cc1`, the growth is 104%.

With `CCNCCNc1c(C)c(-c2ccc(C(F)(F)F)cc2)c(C#N)c2nc3ccccc3n12`, the growth was 88.2%.

On to `O=C1CCc2c(sc3[nH]c(=S)n(-c4cc(C(F)(F)F)cc(C(F)(F)F)c4)c(=O)c23)C1`, for which the growth is -80% (active).

In the case of `COc1cc2cc(Oc3ccc(NC(=O)Nc4ccc(F)c(C(F)(F)F)c4)cc3)c(C)nc2cc1OCCN1CCCCC1`, the growth was -64% (active).

For the compound `Cc1ccc2c(c1)CC(O)CC1C(=O)N(CCO)CC(=O)N21` (stereo not drawn), the growth is 110%.

Turning to `CC(C)(C)CC(C)(C)Nc1c(-c2c(O)c3ccccc3oc2=O)nc2sccn12`, the growth is 102%.

Consider `O=C1NC(=O)C(=Cc2cc(-c3ccc(Cl)cc3)n(-c3ccccc3)n2)C(=O)N1`, for which the growth was 108%.

In the case of `CCOC(=O)c1c2c(n3ccc(NC(=O)CCN4CCCC4)cc13)C(=O)c1ncccc1C2=O`, the growth is 15.4%.

As for `COc1ccc(-c2ccc(-c3ccc(C(=N)N)o3)o2)cc1`, the growth was -45.8% (active).

Regarding `CC(C)c1nc(N(C)S(C)(=O)=O)nc(-c2ccc(F)cc2)c1/C=C/C(=O)C[C@@H](O)CC(=O)O`, the growth is 112%.

As for `CCOc1cc(\C=N/N=C(N)/C(N)=N\N=C/c2ccc(O)c(OCC)c2)ccc1O`, the growth was 5.55% (active).
